For five molecules, composite z-score and z-score results are on record in PubChem BioAssay.

The source made the active and inactive calls. Unless noted, no rule for the calls is given here.

A short description of experiment [1]: compounds binding Alexa647 anti-His antibody – biochemical, small-molecule microarray, 635 nm fluorescence, artefact control for SMM control protein annotation, primary screen (AID 1128).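 Also: score merges feature fluorescence with signal-to-noise for each printed compound spot.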 The following applies: higher = more signal.
Experiment [2] has as its system Human papillomavirus type 1a E7 protein (residues 1-88). Put plainly: HPV1a E7 small-molecule binders, primary screen, biochemical, small-molecule microarray, residues 1-88, 635 nm (AID 1129). The following applies: small-molecule microarray binding, fluorescence 635 nm; higher = more signal.
The target of experiment [3] is Focal adhesion kinase 1 (Homo sapiens) (UniProt Q05397). Put plainly: PTK2 protein binding on printed compound slides – biochemical, small-molecule microarray, 635/667 nm fluorescence, BSA, DTT, primary screen (AID 1130).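 Also: composite of spot emission at 667 nm and signal to noise over triplicate slides.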 The following applies: 635 nm fluorescence, higher = more signal.
For experiment [4], the system named is Fibrinogen (Alexa647-labelled). Put plainly: Alexa647-fibrinogen binding to printed small molecules – biochemical, small-molecule microarray, 635/667 nm fluorescence, artefact control for SMM control-protein annotation, profiling panel (AID 1131).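 Also: z-score merges 667 nm fluorescence with per-spot signal-to-noise over triplicate slides.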 The following applies: fibrinogen-A647 binding fluorescence, higher = more signal.
For experiment [5], the target named is Follistatin (Homo sapiens) (UniProt P19883). Put plainly: FST protein binding to printed compounds – biochemical, small-molecule microarray, 635/667 nm fluorescence, primary screen (AID 1132). The following applies: 635 nm fluorescence, higher = more signal.
For experiment [6], the target named is Fibroblast growth factor 2 (Homo sapiens) (UniProt P09038). Put plainly: basic fibroblast growth factor binding to printed compounds – biochemical, small-molecule microarray, 635/667 nm fluorescence, primary screen (AID 1133). The following applies: FGF2, fluorescence 635/667, higher = more signal.
Experiment [7] is described as follows: JC-1 mitochondrial potential readout, lung cancer cells – cell-based, A549, JC-1 fluorescence, basal, 24 h, 100 nL, profiling panel (AID 1138).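 Also: A549 lung adenocarcinoma cells under basal conditions with no added stimulus; test concentration not given here.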 The following applies: higher = more signal.
Another experiment deals with Lefty1. Put plainly: Lefty1 protein binding to printed compounds – biochemical, small-molecule microarray, 635/667 nm fluorescence, primary screen (AID 1139). The following applies: fluorescence 635/667, higher = more signal.
For experiment [8], the system named is wheat germ agglutinin (Triticum aestivum), Alexa647-labelled. Put plainly: Alexa647-WGA lectin binding to printed small molecules – biochemical, small-molecule microarray, 635/667 nm fluorescence, artefact control for SMM control-protein annotation, profiling panel (AID 1140).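 Also: score merges 667 nm feature emission with signal to noise over triplicate slides.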 The following applies: WGA-A647 binding, 635 nm fluorescence, higher = more signal.

For experiment [9], the target named is Luciferin 4-monooxygenase (Photinus pyralis) (UniProt P08659). Put plainly: inhibition of purified Photinus pyralis luciferase – biochemical, luminescence, purified enzyme, 2006 set, primary screen (AID 1141).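 Also: cell-free assay with purified firefly luciferase at 100 ng per well in PBS; test concentration not given here.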 The following applies: purified firefly luciferase, SteadyGlo luminescence, 30 min; higher = more signal, called active from +8 up or from −8 down.
Experiment [10] has as its system Wnt5a (protein binding on small-molecule microarray). Put plainly: small molecules binding Wnt5a protein – biophysical, small-molecule microarray, 635/667 nm fluorescence, primary screen (AID 1142).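 Also: fluorescence read at 667 nm with signal to noise per printed feature.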 The following applies: 635 nm fluorescence, higher = more signal.
Experiment [11] is described as follows: ATP-based viability of Huh7 replicon cells – cell-based, CellTiter-Glo luminescence, basal, 48 h, cytotoxicity control for HCV replication inhibitor project, primary screen (AID 1143).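 Also: Huh7 hepatoma cells carrying a hepatitis C replication reporter with no stimulus; test concentration not given here.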 The following applies: higher = more signal, called active from +8 up or from −8 down. On the technique in general: A replicon is a self-replicating genome or part of one, used to study replication in cells.

A short description of experiment [12]: Pseudomonas biofilm growth suppression – PAO1 strain, BacTiter-Glo luminescence, LB-PBS, primary screen (AID 1144). The following applies: P. aeruginosa PAO1 biofilm, 12 h, higher = more signal.
Experiment [13] in a line: basal CRE-LacZ reporter activity in PC12 – cell-based, unstimulated, primary screen (AID 1145). The following applies: no forskolin, luminescence, 4.5 h, higher = more signal, called active from +8 up or from −8 down.
Experiment [14] is described as follows: forskolin-driven CRE-LacZ activity in PC12 – cell-based, CRE-LacZ reporter, forskolin-stimulated, primary screen (AID 1146).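 Also: PC12 cells with 6xCRE LacZ reporter stimulated by forskolin 10 µM; beta-galactosidase reporter signal reflecting CREB driven transcription.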 The following applies: luminescence, 4.5 h, higher = more signal, called active from +8 up or from −8 down.
In experiment [15] the target is Streptavidin (Streptomyces avidinii) (UniProt P22629). Put plainly: compounds binding control protein streptavidin – biophysical, small-molecule microarray, 635/667 nm fluorescence, artefact control for SMM compound annotation, primary screen (AID 1147).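 Also: signal reflects streptavidin binding to arrayed compounds as a control protein.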 The following applies: higher = more signal.
Experiment [16] is described as follows: probe aInhba binding on compound microarray – biochemical, small-molecule microarray, 635/667 nm fluorescence, primary screen (AID 1148).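 Also: score merges 667nm spot fluorescence with signal-to-noise for antibody binding to printed compounds.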 The following applies: higher = more signal.
Experiment [17] deals with Torsin-1A (Homo sapiens) (UniProt O14656). Put plainly: TOR1A wild-type binding on microarray – cell lysate, small-molecule microarray, lysate, 635/667 nm, primary screen (AID 1149). The following applies: COS7 hTOR1A-WT lysate, 635 nm fluorescence, higher = more signal.
Experiment [18] has the same target. Put plainly: torsin A mutant lysate binding on microarrays – cell lysate, small-molecule microarray, COS7 lysate, 635/667 nm fluorescence, primary screen (AID 1150).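 Also: score pools 667 nm emission and signal to noise measuring lysate protein binding.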 The following applies: COS7 hTOR1A mutant lysate, 635 nm fluorescence, higher = more signal.
The subject of experiment [19] is Sonic hedgehog protein (Shh). Put plainly: Sonic hedgehog microarray binding compounds – biochemical, small-molecule microarray, 635/667 nm fluorescence, primary screen (AID 1151).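 Also: Shh protein binding to compounds spotted on small-molecule microarray slides; score combines spot fluorescence intensity with signal-to-noise across triplicate slides.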 The following applies: 635 nm fluorescence, higher = more signal.

Chain of Fibroblast growth factor 2 (Homo sapiens) (P09038 whole entry, looked up): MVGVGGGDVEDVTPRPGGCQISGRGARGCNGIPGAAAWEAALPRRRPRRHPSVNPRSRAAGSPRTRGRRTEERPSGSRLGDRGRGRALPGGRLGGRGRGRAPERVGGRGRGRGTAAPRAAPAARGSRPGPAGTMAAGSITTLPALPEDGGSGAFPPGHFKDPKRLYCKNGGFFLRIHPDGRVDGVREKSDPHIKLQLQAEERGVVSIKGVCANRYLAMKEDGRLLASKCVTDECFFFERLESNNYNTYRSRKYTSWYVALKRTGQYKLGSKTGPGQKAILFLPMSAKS
Chain of Torsin-1A (Homo sapiens) (O14656 whole entry, looked up): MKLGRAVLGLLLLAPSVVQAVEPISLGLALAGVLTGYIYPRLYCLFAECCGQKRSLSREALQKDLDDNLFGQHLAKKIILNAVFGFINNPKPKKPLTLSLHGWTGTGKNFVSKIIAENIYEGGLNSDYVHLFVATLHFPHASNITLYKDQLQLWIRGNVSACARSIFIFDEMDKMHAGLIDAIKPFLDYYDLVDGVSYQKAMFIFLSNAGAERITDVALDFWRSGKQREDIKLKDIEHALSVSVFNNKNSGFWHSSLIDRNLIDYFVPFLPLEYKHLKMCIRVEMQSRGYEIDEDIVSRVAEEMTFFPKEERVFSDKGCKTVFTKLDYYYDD
Chain of Luciferin 4-monooxygenase (Photinus pyralis) (P08659 whole entry, looked up): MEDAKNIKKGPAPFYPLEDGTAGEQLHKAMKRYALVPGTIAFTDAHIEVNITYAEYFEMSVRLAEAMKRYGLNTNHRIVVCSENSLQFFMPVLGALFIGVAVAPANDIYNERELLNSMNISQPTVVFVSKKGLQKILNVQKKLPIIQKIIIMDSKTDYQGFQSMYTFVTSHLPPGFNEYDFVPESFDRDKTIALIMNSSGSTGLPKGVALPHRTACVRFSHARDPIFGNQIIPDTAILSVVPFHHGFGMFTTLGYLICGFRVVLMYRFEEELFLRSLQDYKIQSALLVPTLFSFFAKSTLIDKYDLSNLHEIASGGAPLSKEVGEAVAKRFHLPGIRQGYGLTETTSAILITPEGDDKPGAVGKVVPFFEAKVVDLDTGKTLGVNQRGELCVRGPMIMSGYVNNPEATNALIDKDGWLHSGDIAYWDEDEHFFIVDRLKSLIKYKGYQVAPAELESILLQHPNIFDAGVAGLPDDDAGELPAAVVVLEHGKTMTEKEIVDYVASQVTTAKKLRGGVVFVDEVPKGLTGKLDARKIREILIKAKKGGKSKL
Chain of Follistatin (Homo sapiens) (P19883 whole entry, looked up): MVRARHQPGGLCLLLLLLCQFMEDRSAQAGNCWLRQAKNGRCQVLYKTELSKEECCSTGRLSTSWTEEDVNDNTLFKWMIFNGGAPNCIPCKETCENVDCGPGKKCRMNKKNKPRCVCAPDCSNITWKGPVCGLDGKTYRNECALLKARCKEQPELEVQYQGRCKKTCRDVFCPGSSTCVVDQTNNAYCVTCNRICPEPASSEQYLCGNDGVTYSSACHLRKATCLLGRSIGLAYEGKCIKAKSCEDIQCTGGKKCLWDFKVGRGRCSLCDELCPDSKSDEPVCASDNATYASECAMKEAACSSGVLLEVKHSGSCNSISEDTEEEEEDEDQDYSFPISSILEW
Chain of Streptavidin (Streptomyces avidinii) (P22629 whole entry, looked up): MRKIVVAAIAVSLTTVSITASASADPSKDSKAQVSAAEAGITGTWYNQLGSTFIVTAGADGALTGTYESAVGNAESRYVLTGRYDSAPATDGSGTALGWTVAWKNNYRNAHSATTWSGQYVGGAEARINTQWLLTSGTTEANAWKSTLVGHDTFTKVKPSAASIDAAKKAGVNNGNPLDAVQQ
Chain of Focal adhesion kinase 1 (Homo sapiens) (Q05397 whole entry, looked up): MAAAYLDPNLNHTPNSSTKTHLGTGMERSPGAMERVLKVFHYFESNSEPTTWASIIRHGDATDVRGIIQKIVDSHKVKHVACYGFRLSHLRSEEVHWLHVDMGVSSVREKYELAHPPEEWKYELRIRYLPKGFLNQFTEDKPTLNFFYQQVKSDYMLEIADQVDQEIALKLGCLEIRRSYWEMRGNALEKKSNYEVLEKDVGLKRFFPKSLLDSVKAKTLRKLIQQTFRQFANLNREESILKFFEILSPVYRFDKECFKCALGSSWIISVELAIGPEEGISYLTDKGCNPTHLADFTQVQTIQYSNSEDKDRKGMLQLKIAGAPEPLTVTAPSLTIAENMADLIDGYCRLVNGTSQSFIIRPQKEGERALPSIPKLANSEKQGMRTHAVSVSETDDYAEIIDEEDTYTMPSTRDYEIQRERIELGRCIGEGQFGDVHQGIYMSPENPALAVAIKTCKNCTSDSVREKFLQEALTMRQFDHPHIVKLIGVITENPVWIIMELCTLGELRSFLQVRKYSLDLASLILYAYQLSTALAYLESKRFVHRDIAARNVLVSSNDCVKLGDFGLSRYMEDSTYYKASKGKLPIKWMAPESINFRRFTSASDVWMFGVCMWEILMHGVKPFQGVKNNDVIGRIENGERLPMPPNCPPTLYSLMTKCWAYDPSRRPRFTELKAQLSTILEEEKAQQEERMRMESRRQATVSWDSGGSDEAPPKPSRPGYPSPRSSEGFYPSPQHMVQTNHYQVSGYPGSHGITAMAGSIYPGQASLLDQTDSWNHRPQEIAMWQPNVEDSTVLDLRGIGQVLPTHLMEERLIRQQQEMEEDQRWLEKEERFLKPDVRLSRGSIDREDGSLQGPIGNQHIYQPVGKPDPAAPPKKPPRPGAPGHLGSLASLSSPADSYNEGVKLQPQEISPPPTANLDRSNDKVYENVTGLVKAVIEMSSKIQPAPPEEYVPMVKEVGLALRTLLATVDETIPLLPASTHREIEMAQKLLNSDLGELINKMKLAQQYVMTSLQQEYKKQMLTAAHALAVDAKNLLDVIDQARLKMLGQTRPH

For `C=C(COC)C(=O)CC[C@H](OC(C)=O)c1ccc(CO)o1`, the composite z-score in [1] is 1.59; in experiment [2], -0.805; in experiment [3], -0.451; in experiment [4], 0.0974; in [5], 1.37; in experiment [6] it was 1.45. The composite z-score in the experiment on Lefty1 is 0.744; in experiment [8] it was 0.841; in experiment [10], -0.0261; in experiment [15] it was -0.0888; in [16], -0.101; in the experiment with Torsin-1A (Homo sapiens) [17], -0.675. For the same molecule, the composite z-score was -0.337 with Torsin-1A (Homo sapiens) [18] and 1.55 in experiment [19]. Further, the z-score is -0.403 in experiment [7]; 0.288 (inactive) in experiment [9]; -2.28 (inactive) in experiment [11]; -0.824 (inactive) in experiment [12]; -0.0884 (inactive) in experiment [13]; 0.464 (inactive) in experiment [14].

With `CCc1cccc(NC(=O)O[C@H]2[C@H](OC(=O)Nc3ccccc3-c3ccccc3)[C@H](OC(=O)Nc3ccccc3-c3ccccc3)[C@@H](OC)O[C@@H]2CO)c1`, the composite z-score in [1] came to 0.979; in experiment [2], 1.21; in experiment [3], 0.775; in experiment [4] it was 1.01; in experiment [5] it was 1.36; in [6] it was 0.598. Also, the composite z-score in the experiment on Lefty1 worked out at 1.21; in experiment [8], 0.834; in [10] it was 0.947; in experiment [15], 0.284; in experiment [16], 0.0345; with Torsin-1A (Homo sapiens) [17], 0.762. In addition, the values for the composite z-score (with Torsin-1A (Homo sapiens) [18]; in experiment [19]) were 0.875 and 2.18, respectively. In addition, the z-score in experiment [7] was -1.35; in [9] it was 1.09 (inactive); in [11], -5.67 (inactive); in experiment [12], -1.82 (inactive); in [13], -0.506 (inactive); in experiment [14] it was -0.238 (inactive).

With `CC(C)(C)OC(=O)CC[C@]1(C(N)=O)N=C(c2ccc(OCCCO)cc2)O[C@H]1c1ccccc1N=[N+]=[N-]`, the composite z-score in experiment [1] was found to be 2.8; in [2], 0.977; in [3] it was 0.178; in experiment [4], 0.746; in experiment [5], 1.2; in experiment [6], 0.38. Further, the composite z-score is -0.512 with Lefty1; 1.1 in [8]; 0.641 in [10]; 1.49 in experiment [15]; 0.0966 in [16]; 0.448 in the experiment with Torsin-1A (Homo sapiens) [17]. Besides, the values for the composite z-score (with Torsin-1A (Homo sapiens) [18]; in experiment [19]) were 0.424 and -0.74, respectively. The z-score in [7] was -0.12; in [9] it was -8.33 (active); in experiment [11], -0.284 (inactive); in experiment [12], 0.303 (inactive); in experiment [13] it was 1.05 (inactive); in [14] it was -0.677 (inactive).

In the case of `COc1ccc(C(=O)Nc2ccc(CN3C(=O)[C@]4(O[C@H](CC(=O)N(CCO)Cc5ccccc5)[C@@H]([Si](C)(C)c5ccc(OC)cc5)[C@@H]4C)c4ccccc43)cc2)cc1`, the composite z-score in experiment [1] turned out to be 0.122; in experiment [2], 1.14; in [3], 0.677; in experiment [4], 0.375; in [5] it was 1.25; in [6] it was 1.31. In addition, the composite z-score with Lefty1 was 1.32; in [8] it was 0.162; in experiment [10] it was 0.334; in experiment [15] it was -0.138; in experiment [16] it was -0.128; with Torsin-1A (Homo sapiens) [17], 0.689. Further, the values for the composite z-score (with Torsin-1A (Homo sapiens) [18]; in experiment [19]) were -0.0595 and 1.94, respectively. Besides, the z-score is -0.474 in [7]; 0.505 (inactive) in [9]; -4.06 (inactive) in experiment [11]; 0.52 (inactive) in experiment [12]; 0.339 (inactive) in [13]; -0.221 (inactive) in experiment [14].

Take `CC(C)c1ccc(NN2C(C(O)c3ccccc3)C=CC3C(=O)N(c4ccccc4)C(=O)C32)cc1` (stereo not given): the composite z-score in experiment [1] is 0.593; in [2], 1.19; in [3], 0.684; in [4], 1.02; in experiment [5] it was 0.075; in experiment [6], -0.522. Also, the composite z-score in the experiment with Lefty1 was -0.56; in [8], 1.13; in experiment [10], 0.297; in experiment [15], 0.576; in experiment [16], 0.271; with Torsin-1A (Homo sapiens) [17], -0.388. Also, the composite z-score was 0.514 in the experiment with Torsin-1A (Homo sapiens) [18] and -0.983 in experiment [19]. In addition, the z-score is 0.266 in [7]; -2.04 (inactive) in [9]; -0.0828 (inactive) in experiment [11]; -0.89 (inactive) in experiment [12]; 0.433 (inactive) in experiment [13]; -0.0336 (inactive) in [14].
